tim10-1 inh = tim10-1 yeast growth inhibition; S. cerevisiae tim10-1 ts strain growth, BacTiter-Glo, 24 h; actives 2.2% (n = 330,000); AID 463190; inhibition, % at 20 µM;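 active = inhibition of at least 40%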;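 also: mutant grown at 25 °C; 0% = DMSO wells with yeast and 100% = wells holding no yeast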
PfHsp90 set2 = reduces growth (ATP signal) of yeast expressing P. falciparum Hsp90. S. cerevisiae expressing PfHsp90, BacTiter-Glo ATP, 48 h; yeast lacking PDR1 and PDR3 efflux regulators. inhibition, % at 9.4 µM. actives 0.32% (n = 310,000). AID 504621;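 active = every replicate shows inhibition above about 80%, whatever the replicate mean, limit read from the data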;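 also: 0% = DMSO neutral controls and 100% = 20 µM radicicol positive controls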
tim23-1 inh = inhibits growth of tim23-1 mutant yeast. S. cerevisiae tim23-1 growth, BacTiter-Glo luminescence, 24 h. inhibition, % at 20 µM. actives 1.3% (n = 330,000). AID 463212;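 active = growth inhibition of the mutant yeast at or above 50%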;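 also: temperature-sensitive mutant grown at 25 °C; plate controls were DMSO-treated mutant yeast for no effect and medium wells lacking yeast for full effect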
TIM10 inh = growth inhibitors of TIM10 yeast strain. actives 1.4% (n = 330,000). inhibition, % at 10 µM. S. cerevisiae TIM10 strain growth, BacTiter-Glo luminescence, 24 h;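 active = inhibition of 40% or more at the single tested concentration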;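 also: wild-type TIM10 isogenic control strain grown at permissive 25 °C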
NLRP3 yeast inh = inhibitors of NALP3 inflammasome in yeast. Yeast reconstituted NLRP3/ASC/caspase-1, beta-gal luminescence, 24 h. inhibition, % at 10 µM. actives 0.39% (n = 330,000). AID 2825;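 active = inhibition of 50% or more; inactive = inhibition below 50%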;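 also: plate controls were induced DMSO wells for no effect and uninduced yeast grown without galactose for full effect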
tim10-1 confirm = confirmation of tim10-1 mutant yeast growth inhibitors; inhibition, % at 20 µM; actives 56% (n = 7,400); S. cerevisiae tim10-1 ts strain growth, BacTiter-Glo, 24 h; shares compounds with tim10-1 inh;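 active = inhibition of yeast growth at or above a set limit in either of two repeat tests at 20 µM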;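 also: tim10-1 mutant grown at permissive 25 °C to find synthetic lethal compounds; 0% = DMSO yeast wells and 100% = medium wells without yeast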
* hit, by the source's call. A selection: hits, their analogues and other compounds. The true share with any hit is near 3.7%.

For CCCCC1=CC2=CC(=O)C(C)(OC(=O)c3ccc(Cl)nc3)C(=O)C2=CO1 (stereo not given) the results were tim10-1 inh 8, tim23-1 inh 16, TIM10 inh 0 and NLRP3 yeast inh 3.
Screening CC(C)(C)OC(=O)N1CCN(C(=O)OCC2c3ccccc3-c3ccccc32)CC1C(=O)O (stereo not given) returned tim10-1 inh 7, PfHsp90 set2 8, tim23-1 inh 0, TIM10 inh -4 and NLRP3 yeast inh -8.
`C/C(=N\OC(=O)c1ccc(F)cc1)c1ccc(F)c(F)c1` gave tim10-1 inh -7, PfHsp90 set2 -17, tim23-1 inh 5, TIM10 inh 9 and NLRP3 yeast inh 30.
Screening COc1cc(CN2CCC(CCC(=O)NC3CC3)CC2)cc(Cl)c1OC returned tim10-1 inh -4, PfHsp90 set2 7, tim23-1 inh -2, TIM10 inh 0 and NLRP3 yeast inh 11.
CN1CCN(c2ccccc2NC(=O)c2ccc(-c3cccc(Cl)c3)o2)CC1 was read as tim10-1 inh 60*, PfHsp90 set2 22, tim23-1 inh 44, TIM10 inh 36, NLRP3 yeast inh 41 and tim10-1 confirm 47*.
`Cc1cc(F)ccc1S(=O)(=O)NCC1CC2CCC1C2` (stereo not given) gave tim10-1 inh 32, PfHsp90 set2 2, tim23-1 inh 43, TIM10 inh 15 and NLRP3 yeast inh 26.
Screening CCn1c(SCc2nc3ccccc3c(=O)[nH]2)nc2ccccc21 returned tim10-1 inh 44*, PfHsp90 set2 2, tim23-1 inh 21, TIM10 inh 12, NLRP3 yeast inh 0 and tim10-1 confirm 24.
`Cc1ccccc1/C=c1\s/c(=C\C(=O)C(C)(C)C)[nH]c1=O` gave tim10-1 inh 34, PfHsp90 set2 5, tim23-1 inh 34, TIM10 inh 2 and NLRP3 yeast inh 9.
Screening Fc1ccc(-c2nc3nc4ccccc4nc3n2Cc2ccco2)cc1 returned tim10-1 inh 43*, PfHsp90 set2 9, tim23-1 inh 49, TIM10 inh 36, NLRP3 yeast inh 3 and tim10-1 confirm 33*.
Screening O=C(NC1CCS(=O)(=O)C1)Oc1ccc(Cl)cc1 (stereo not given) returned tim10-1 inh 15, PfHsp90 set2 -27, tim23-1 inh 11, TIM10 inh 4 and NLRP3 yeast inh 8.
For CC(C)C1OC(c2cccc(NC(=O)c3cccs3)c2)OCC1(C)C (stereo not given) the results were tim10-1 inh 44*, PfHsp90 set2 -40, tim23-1 inh 23, TIM10 inh 39, NLRP3 yeast inh -6 and tim10-1 confirm 32*.
`Cc1nc2ccc(Cl)cc2c(-c2ccccc2Cl)c1CC(=O)O` gave tim10-1 inh -1, PfHsp90 set2 -16, tim23-1 inh 13, TIM10 inh 6 and NLRP3 yeast inh -2.
Screening Cc1ccc(NC(=S)Nc2ccc(Cl)c(Cl)c2)c(OC(F)F)c1 returned tim10-1 inh 61*, PfHsp90 set2 12, tim23-1 inh 48, TIM10 inh 32, NLRP3 yeast inh 8 and tim10-1 confirm 38*.
CSc1ccc(/C=N/NC(=O)CNc2ccc3ccccc3c2)cc1 was read as tim10-1 inh 46*, PfHsp90 set2 -3, tim23-1 inh 31, TIM10 inh -11, NLRP3 yeast inh 28 and tim10-1 confirm 43*.
COc1ccc2nc3cc(Cl)ccc3c(Nc3cc(C(C)C)c(O)cc3C)c2c1 was read as tim10-1 inh 47*, PfHsp90 set2 6, tim23-1 inh 41, TIM10 inh 19, NLRP3 yeast inh 36 and tim10-1 confirm 37*.
For C=CCNC(=S)NNC(=O)c1cccn(Cc2ccc(Cl)cc2Cl)c1=O the results were tim10-1 inh 47*, tim23-1 inh 12, TIM10 inh -22, NLRP3 yeast inh 2 and tim10-1 confirm 30.
For CC1(C)S[C@@H]2[C@H](NC(=O)C(NC(=O)N3CCNC3=O)c3ccccc3)C(=O)N2[C@H]1C(=O)O (stereo not given in full) the results were tim10-1 inh 16, PfHsp90 set2 12, tim23-1 inh 8, TIM10 inh -11 and NLRP3 yeast inh -5.

Screening data: PubChem, several laboratories
